Unmarked numbers belong to inactive results. Inconclusive results are not listed. Active and inactive are the calls of the source. Unless noted, calls come from the whole dose curve; as a rule, active = well fitted curve in the direction sought with a large enough effect; inconclusive = small, poorly fitted or top-dose-only effect, or another doubt; inactive = no such curve, though single readings can be large; an effect the other way counts as inactive or inconclusive.
Tests used:
[1] = biological target: Lysosomal acid glucosylceramidase (Homo sapiens) (UniProt P04062); assay: Glucocerebrosidase-p2 (AID 348; in the data active = potency below about 10 µM; note: potency is the fitted concentration of half-maximal effect); details: purified GBA, blue fluorogenic substrate, 40 min
Lysosomal acid glucosylceramidase (Homo sapiens), sequence (P04062 whole entry, looked up): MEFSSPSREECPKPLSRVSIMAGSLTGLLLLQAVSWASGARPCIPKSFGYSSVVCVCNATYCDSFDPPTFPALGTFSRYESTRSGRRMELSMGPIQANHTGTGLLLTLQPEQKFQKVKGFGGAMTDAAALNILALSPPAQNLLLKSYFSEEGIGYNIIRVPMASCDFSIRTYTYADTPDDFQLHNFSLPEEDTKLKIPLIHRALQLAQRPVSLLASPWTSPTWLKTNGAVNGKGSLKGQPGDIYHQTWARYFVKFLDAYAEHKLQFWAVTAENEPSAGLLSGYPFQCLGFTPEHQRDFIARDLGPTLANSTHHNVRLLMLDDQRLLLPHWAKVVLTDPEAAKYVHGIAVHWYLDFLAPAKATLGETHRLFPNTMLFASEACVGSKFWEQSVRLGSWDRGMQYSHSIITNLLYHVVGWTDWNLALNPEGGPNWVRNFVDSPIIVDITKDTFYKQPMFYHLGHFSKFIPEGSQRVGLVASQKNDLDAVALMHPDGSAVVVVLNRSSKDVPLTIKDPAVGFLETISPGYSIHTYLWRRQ
Method in brief: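 Compounds titrated from 0.6 nM upwards against 0.2 nM enzyme in pH 5.9 citric acid/KH2PO4, taurocholate, tween-20; blue fluorogenic substrate 80 uM, 40 min room temperature, stopped and read Ex 365/Em 440 for AC50.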

[2] = AP1 Signaling Pathway (AID 357; active = well fitted curve in either direction with a large enough effect, not every such curve was filed as active;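 note: ME-180 reporter cells stimulated with EGF at its EC50 level; % is set by controls: 0 for no effect and ±100 for the full control effect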); details: ME-180 AP-1-bla reporter, EGF-induced, beta-lactamase ratio, 5 h; at 7.69 µM (top of the series) unless noted
Method in brief: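 Titration-series screen for positive or negative modulators of EC50 EGF-induced signaling in ME-180 cells carrying an AP-1-driven beta-lactamase reporter. After 5 hours at 37 degrees Celsius, CCF4 460nm/530nm emission ratio gave %Activity; AC50 values derived.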

[3] = biological target: Cytochrome P450 1A2 (Homo sapiens) (UniProt P05177); assay: p450-cyp1a2 (AID 410; calls by dose curve; note: potency is the fitted concentration of half-maximal effect;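 for activity change, negative = inhibition: -100% = full effect of reference inhibitor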); details: recombinant CYP1A2, luciferin-ME demethylation, luminescence; series mostly up to 57 µM
Cytochrome P450 1A2 (Homo sapiens), sequence (P05177 whole entry, looked up): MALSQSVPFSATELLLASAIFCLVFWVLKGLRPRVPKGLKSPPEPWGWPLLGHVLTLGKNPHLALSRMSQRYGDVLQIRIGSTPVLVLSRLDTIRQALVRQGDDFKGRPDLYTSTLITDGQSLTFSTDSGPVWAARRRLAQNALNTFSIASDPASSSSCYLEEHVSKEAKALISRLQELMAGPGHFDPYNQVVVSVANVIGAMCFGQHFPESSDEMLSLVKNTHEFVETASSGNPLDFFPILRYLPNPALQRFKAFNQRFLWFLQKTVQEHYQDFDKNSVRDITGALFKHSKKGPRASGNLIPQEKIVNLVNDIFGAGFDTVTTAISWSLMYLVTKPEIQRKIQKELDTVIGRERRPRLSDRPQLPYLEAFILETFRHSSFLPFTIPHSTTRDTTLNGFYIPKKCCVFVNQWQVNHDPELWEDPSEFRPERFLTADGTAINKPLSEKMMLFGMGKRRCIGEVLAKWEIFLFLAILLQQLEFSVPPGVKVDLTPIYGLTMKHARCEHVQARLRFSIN
Method in brief: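 Luminescent readout of luciferin formed from Luciferin-ME by human CYP1A2; data normalized against complete inhibition by 57 uM furafylline. Enzyme 20nM, substrate 100uM at Km, 100mM KPO4 buffer, 60 min reaction at room temperature.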

[4] = NFAT Signaling Pathway (AID 444; active = well fitted curve in either direction with a large enough effect, not every such curve was filed as active;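 note: carbachol stimulus at about its EC50 of 1 µM final; % is set by controls: 0 for no effect and ±100 for the full control effect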); details: Jurkat NFAT-bla M1, carbachol, beta-lactamase ratio, 5 h; at 7.69 µM (top of the series) unless noted
Method in brief: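 Read-out: CCF4 FRET ratio (460 nm/530 nm) after 1 h RT dye loading, used for %activity and AC50 from titration series. Cells: Jurkat NFAT-β-lactamase/M1 line, treated with compound plus 1 uM carbachol for 5 h, 37 °C.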

[5] = Stat Signaling Pathway (AID 446; active = well fitted curve in either direction with a large enough effect, not every such curve was filed as active;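 note: ME-180 cervical cancer cells given 40 pM IL-6 alongside compound; SIE-controlled beta-lactamase reporter measured as 460/530 nm FRET emission ratio; % is set by controls: 0 for no effect and ±100 for the full control effect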); details: ME-180 SIE beta-lactamase reporter, IL-6 stimulated, 5 h; at 7.69 µM (top of the series) unless noted
Method in brief: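 Screening format detects activators and inhibitors alike: ME-180 SIE-bla cells stimulated at 40 pM IL-6 for 5 hrs with compound, then dual-emission beta-lactamase read at 405 nm excitation.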

[6] = biological target: Glucocorticoid receptor (Homo sapiens) (UniProt P04150); assay: GR-EFC Redistribution (AID 451; calls by dose curve; note: potency is the fitted concentration of half-maximal effect); details: CHO-K1 GR-EFC translocation, beta-gal luminescence, 2 h
Glucocorticoid receptor (Homo sapiens), sequence (P04150 whole entry, looked up, the tested form may be a part): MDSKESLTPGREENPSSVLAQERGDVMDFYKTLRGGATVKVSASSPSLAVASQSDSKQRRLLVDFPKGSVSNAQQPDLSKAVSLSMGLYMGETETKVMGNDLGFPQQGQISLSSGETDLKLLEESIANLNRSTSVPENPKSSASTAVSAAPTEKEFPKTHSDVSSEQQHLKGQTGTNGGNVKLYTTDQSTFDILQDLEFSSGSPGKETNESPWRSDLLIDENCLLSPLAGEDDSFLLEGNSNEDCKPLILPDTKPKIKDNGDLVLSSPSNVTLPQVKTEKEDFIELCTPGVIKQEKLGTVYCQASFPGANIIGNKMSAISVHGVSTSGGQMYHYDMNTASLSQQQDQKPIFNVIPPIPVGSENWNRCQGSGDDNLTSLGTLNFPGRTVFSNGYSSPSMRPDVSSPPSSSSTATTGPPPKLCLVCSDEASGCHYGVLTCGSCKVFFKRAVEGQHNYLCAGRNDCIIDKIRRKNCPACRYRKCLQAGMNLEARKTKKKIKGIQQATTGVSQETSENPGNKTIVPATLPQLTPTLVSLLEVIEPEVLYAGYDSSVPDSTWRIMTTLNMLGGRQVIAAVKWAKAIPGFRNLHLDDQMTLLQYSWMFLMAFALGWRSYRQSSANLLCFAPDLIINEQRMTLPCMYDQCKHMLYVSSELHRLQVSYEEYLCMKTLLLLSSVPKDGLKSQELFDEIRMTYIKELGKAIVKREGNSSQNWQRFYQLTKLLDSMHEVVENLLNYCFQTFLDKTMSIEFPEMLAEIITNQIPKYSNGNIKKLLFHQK
Method in brief: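 Translocation of GR-ED fusion to nuclear EA restores b-gal, read by luminescence after 1 h room-temperature detection. Engineered CHO-K1 biosensor cells, 1,000/well, exposed 2 h at 37 C to titrations up to 46 uM final.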

[7] = biological target: Mitogen-activated protein kinase 10 (Mus musculus) (UniProt Q61831); assay: JNK3 AlphaScreen Assay (AID 530; active = well fitted curve in either direction with a large enough effect, not every such curve was filed as active;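 note: kinase came from lysate of stimulated human HepG2 cells; signal reports phosphorylation of biotinylated GST-cJun 1-79 at Ser73 with 10 µM ATP; % is set by controls: 0 for no effect and ±100 for the full control effect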); details: JNK3 lysate, c-Jun phosphorylation; series mostly up to 57.1 µM
Method in brief: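 Compound titrations were preincubated 15 minutes at room temperature with substrate, antibody and pre-activated JNK3-containing HepG2 lysate. Reactions were started with 10 uM ATP and stopped with EDTA-containing bead buffer for AlphaScreen detection.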

[8] = biological target: 3',5'-cyclic-AMP phosphodiesterase 4B (Homo sapiens) (UniProt Q07343); assay: qHTS Assay for Inhibitors of PDE-IV (AID 607; active = well fitted activation curve with a large enough effect in the main read-out, with a control signal flat, not every such curve was filed as active; note: % of control where 0% means no effect); details: HEK293 ACTOne CNG channel cells, membrane potential fluorescence; series mostly up to 22.9 µM
3',5'-cyclic-AMP phosphodiesterase 4B (Homo sapiens), sequence (Q07343 whole entry, looked up): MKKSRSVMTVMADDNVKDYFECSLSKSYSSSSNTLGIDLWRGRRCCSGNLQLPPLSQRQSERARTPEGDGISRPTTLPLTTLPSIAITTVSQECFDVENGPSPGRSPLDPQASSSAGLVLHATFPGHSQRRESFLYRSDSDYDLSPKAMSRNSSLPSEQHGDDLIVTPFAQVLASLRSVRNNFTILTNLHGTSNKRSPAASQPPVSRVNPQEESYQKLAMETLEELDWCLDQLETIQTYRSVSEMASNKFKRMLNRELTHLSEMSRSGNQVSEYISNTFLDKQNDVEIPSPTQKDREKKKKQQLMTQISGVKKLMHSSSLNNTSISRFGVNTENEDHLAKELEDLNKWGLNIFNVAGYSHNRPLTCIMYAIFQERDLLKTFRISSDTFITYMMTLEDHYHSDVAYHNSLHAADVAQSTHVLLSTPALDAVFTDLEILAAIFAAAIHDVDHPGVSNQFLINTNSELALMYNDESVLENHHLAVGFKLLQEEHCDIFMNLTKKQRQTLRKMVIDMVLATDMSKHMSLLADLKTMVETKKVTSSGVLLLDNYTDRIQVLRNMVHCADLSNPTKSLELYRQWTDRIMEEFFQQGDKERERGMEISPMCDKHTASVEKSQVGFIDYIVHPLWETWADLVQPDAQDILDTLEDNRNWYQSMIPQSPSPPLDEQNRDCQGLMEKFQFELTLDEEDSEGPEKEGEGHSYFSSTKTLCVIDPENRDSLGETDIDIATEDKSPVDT
Method in brief: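 The readout is membrane depolarisation from a cAMP-sensing CNG channel, detected with a potential dye at ex 535/em 590. Cells were HEK293-derived (endogenous PDE-IV) at 1000 cells/well, titrated up to 22.9 uM final.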

[9] = biological target: Cytochrome P450 3A4 (Homo sapiens) (UniProt P08684); assay: qHTS Assay for Inhibitors and Substrates of Cytochrome P450 3A4 (AID 884); details: recombinant CYP3A4, Luciferin-PPXE luminescence; series mostly up to 57.1 µM; note: nearly all actives have a fitted effect of over 50% in size; note: potency is the fitted concentration of half-maximal effect
Cytochrome P450 3A4 (Homo sapiens), sequence (P08684 whole entry, looked up): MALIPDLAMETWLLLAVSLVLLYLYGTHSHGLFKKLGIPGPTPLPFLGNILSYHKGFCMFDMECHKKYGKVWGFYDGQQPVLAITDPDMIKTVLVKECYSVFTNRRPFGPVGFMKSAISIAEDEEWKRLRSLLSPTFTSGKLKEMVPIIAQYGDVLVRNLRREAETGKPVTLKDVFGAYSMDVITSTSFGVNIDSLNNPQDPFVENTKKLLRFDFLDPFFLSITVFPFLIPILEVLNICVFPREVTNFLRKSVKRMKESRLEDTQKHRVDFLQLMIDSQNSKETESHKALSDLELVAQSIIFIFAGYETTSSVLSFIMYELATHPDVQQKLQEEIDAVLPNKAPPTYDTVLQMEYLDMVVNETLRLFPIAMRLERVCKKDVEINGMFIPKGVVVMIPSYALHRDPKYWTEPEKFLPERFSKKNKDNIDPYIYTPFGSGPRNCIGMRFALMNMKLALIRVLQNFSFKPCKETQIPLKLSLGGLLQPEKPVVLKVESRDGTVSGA
Method in brief: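 20 nM human CYP3A4 with 25 uM Luciferin-PPXE (at KM) in 200 mM KPO4, preincubated 10 min with compound; NADPH regeneration started a 60 min RT reaction. Luciferin detected by luminescence, normalized to 57 uM ketoconazole as full inhibition.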

[10] = biological target: Cytochrome P450 3A4 (Homo sapiens) (UniProt P08684); assay: qHTS Assay for Activators of Cytochrome P450 3A4 (AID 885); details: recombinant CYP3A4, Luciferin-PPXE luminescence, 60 min; series mostly up to 57.1 µM; note: nearly all actives have a fitted effect of over 65% in size
Method in brief: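 Steps: enzyme/substrate mix dispensed; compound added, 10 min RT; NADPH regeneration solution added, 60 min RT; luciferin detection buffer stops reaction; 20 min later luminescence measured.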

[11] = biological target: Dual specificity protein kinase CLK4 (Homo sapiens) (UniProt Q9HAZ1); assay: qHTS Assay for Inhibitors of CDC-like Kinase 4 (Kinase-Glo Assay) (AID 1770); details: recombinant Clk4, Kinase-Glo ATP depletion luminescence; series mostly up to 66.7 µM; note: nearly all actives have a fitted effect of over 65% in size; note: potency is the fitted concentration of half-maximal effect
Dual specificity protein kinase CLK4 (Homo sapiens), sequence (Q9HAZ1 whole entry, looked up): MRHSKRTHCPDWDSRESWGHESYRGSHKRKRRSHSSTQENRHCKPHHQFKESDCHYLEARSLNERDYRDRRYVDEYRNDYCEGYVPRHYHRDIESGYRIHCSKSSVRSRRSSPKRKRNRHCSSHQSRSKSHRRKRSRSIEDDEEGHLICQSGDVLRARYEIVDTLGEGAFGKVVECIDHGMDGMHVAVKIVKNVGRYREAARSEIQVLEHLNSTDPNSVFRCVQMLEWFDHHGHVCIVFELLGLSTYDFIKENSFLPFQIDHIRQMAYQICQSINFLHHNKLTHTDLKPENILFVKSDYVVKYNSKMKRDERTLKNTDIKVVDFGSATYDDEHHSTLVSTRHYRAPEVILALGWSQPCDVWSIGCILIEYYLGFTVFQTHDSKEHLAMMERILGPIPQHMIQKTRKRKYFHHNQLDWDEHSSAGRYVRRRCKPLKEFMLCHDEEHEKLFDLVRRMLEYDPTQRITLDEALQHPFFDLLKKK
Method in brief: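 Recombinant human Clk4 (25 nM) phosphorylated RS repeat peptide (100 uM) with 1 uM ATP in Tris pH 7.5/MgCl2/EGTA/DTT/Triton buffer for 4.5 h at room temperature. Residual ATP was quantified by Kinase-Glo luciferase luminescence.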

[12] = biological target: Dual specificity protein kinase CLK4 (Homo sapiens) (UniProt Q9HAZ1); assay: qHTS Assay for Inhibitors of CDC-like Kinase 4 (ADP-Glo Assay) (AID 1771); details: recombinant CLK4, ADP-Glo luminescence; series mostly up to 80 µM; note: nearly all actives have a fitted effect of over 70% in size; note: potency is the fitted concentration of half-maximal effect
Method in brief: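 Luminescence from ADP-Glo reports ADP produced by 25 nM Clk4 acting on 100 uM RS repeat peptide with 1 uM ATP over 1 hr at room temperature; residual ATP is depleted before ADP is converted to ATP for detection.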

[13] = biological target: Dual specificity protein kinase CLK4 (Homo sapiens) (UniProt Q9HAZ1); assay: qHTS Assay for Inhibitors of CDC-like Kinase 4 (ADP-FP Assay) (AID 1795); details: Transcreener ADP fluorescence polarization; series mostly up to 50 µM; note: nearly all actives have a fitted effect of over 60% in size; note: potency is the fitted concentration of half-maximal effect
Method in brief: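 Recombinant human Clk4 (6.25 nM) phosphorylated RS repeat peptide (100 uM) with 1 uM ATP in Tris pH 7.5/MgCl2/EGTA/DTT/Triton buffer for one hour. ADP was quantified by Transcreener competitive fluorescence polarization against an ADP calibration curve.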

[14] = biological target: Ubiquitin carboxyl-terminal hydrolase 1 (Homo sapiens) (UniProt O94782); assay: Inhibitors of USP1/UAF1: Pilot qHTS (AID 504865); details: purified USP1/UAF1, Ub-rhodamine cleavage fluorescence; series mostly up to 54.9 µM;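 note: rhodamine fluorescence freed from ubiquitin-rhodamine substrate followed over time; top concentration of the series differs between compounds; % is set by controls: 0 for no effect and ±100 for the full control effect; nearly all actives have a fitted effect of over 35% in size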
Ubiquitin carboxyl-terminal hydrolase 1 (Homo sapiens), sequence (O94782 whole entry, looked up): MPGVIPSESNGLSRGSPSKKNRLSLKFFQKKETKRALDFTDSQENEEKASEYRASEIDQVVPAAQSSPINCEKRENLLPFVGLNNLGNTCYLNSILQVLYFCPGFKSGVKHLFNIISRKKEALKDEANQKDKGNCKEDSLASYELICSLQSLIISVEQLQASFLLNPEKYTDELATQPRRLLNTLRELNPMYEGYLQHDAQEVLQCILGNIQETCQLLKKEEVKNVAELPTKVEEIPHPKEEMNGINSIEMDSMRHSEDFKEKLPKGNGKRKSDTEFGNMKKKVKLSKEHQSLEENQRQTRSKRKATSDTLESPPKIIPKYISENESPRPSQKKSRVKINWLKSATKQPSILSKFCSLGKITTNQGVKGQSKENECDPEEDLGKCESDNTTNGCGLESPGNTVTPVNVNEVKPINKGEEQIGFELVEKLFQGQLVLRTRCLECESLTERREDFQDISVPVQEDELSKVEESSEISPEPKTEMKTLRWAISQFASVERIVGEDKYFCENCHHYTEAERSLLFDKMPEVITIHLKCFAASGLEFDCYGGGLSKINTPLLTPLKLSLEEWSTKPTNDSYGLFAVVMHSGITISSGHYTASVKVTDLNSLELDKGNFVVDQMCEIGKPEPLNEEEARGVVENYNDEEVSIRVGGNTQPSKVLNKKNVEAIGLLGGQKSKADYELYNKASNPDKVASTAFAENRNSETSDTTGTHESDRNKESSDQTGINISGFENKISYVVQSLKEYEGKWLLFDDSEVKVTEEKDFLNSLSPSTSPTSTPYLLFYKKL
Method in brief: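 USP1/UAF1 complex (1nM) preincubated with compound 15 min at room temperature, then Ub-Rho substrate (150nM final) added. Fluorescence read kinetically at 480/540 nm, 6 reads every 60 seconds. Buffer: 50mM HEPES pH 7.8, 0.5mM EDTA, 0.1 mg/ml BSA, 1mM TCEP, 0.01% Tween-20.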

[15] = Primary qHTS for small molecule stabilizers of the endoplasmic reticulum resident proteome: Secreted ER Calcium Modulated Protein (SERCaMP) assay (AID 1508630); details: SH-SY5Y GLuc-SERCaMP (Gaussia luciferase released on ER calcium loss) secretion, thapsigargin, luminescence; series mostly up to 38.4 µM; note: % is set by controls: 0 for no effect and ±100 for the full control effect
Method in brief: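 GLuc-SERCaMP-expressing SH-SY5Y cells, pretreated 16 h with compound, are challenged with thapsigargin to empty ER calcium stores; after 4 h, coelenterazine is added directly to the medium and luminescence is imaged.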

[16] = biological target: Glucocorticoid receptor (Homo sapiens) (UniProt P04150); assay: GR-GFP Redistribution (AID 450;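 active = compounds whose dose series gives a full or clear partial fitted curve of increased nuclear translocation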; note: potency is the fitted concentration of half-maximal effect); details: U2OS GR-GFP nuclear translocation, laser cytometry, 2 h
[17] = qHTS Assay for Identification of Small Molecule Agonists for Hypoxia Response Element Signaling Pathway (AID 914; active = well fitted activation curve with a large enough effect in the signal ratio, with a control signal flat, not every such curve was filed as active; the % refers to the signal ratio; note: potency is the fitted concentration of half-maximal effect); details: ME-180 (cervical carcinoma) HRE-bla reporter, beta-lactamase ratio, CoCl2, 17 h; activation: hits give high values
Method in brief: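 Reporter activity (beta-lactamase, CCF4 460nm/530nm ratio) in HRE-bla ME-180 cells is recorded after 17 h compound exposure with EC50 CoCl2 at 37 degrees Celsius. AC50 values come from titration data.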

SMILES	Potency [1]	activity change, negative = inhibition [2]	Potency [3]	activity change, negative = inhibition [4]	activity, negative = inhibition [5]	Potency [6]	Potency [7]	Potency [8]	Potency [9]	Potency [10]	Potency [11]	Potency [12]	Potency [13]	Potency [14]	outcome [15]	Potency [16]	Potency [17]
COc1ccccc1-c1cc(-n2ccnc2)ncn1	> 11.4 µM	8.26%	0.316 µM (active)	7.77%	10.2%	> 46 µM	inactive	inactive	0.316 µM (active)	inactive	6.31 µM (active)	6.31 µM (active)	8.91 µM (active)	inactive	inactive	–	–
N#CCCn1c(=O)c(CCc2ccccc2)nc2cnc(Nc3ccccc3)nc21	> 11.4 µM	-27.7%	inactive	-25.2%	–	> 46 µM	inactive	inactive	–	inactive	inactive	inactive	inactive	inactive	inactive	> 9.22 µM	–
CN(Cc1ccco1)c1ccnc(-c2cccc(C#N)c2)n1	> 11.4 µM	-18.2%	0.398 µM (active)	–	2.59%	> 46 µM	inactive	inactive	–	inactive	14.1 µM (active)	15.8 µM (active)	14.1 µM (active)	inactive	inactive	> 46 µM	–
O=c1c(-c2ccc(Cl)cc2)nc2cnc(Nc3ccccc3)nc2n1C[C@H]1CCCO1	> 11.4 µM	-8.65%	12.6 µM (active)	-7.53%	–	> 46 µM	inactive	–	–	–	inactive	inactive	inactive	inactive	inactive	> 9.22 µM	0.126 µM (active)
Cc1cnc(CNc2ccnc(-c3ccccc3C)n2)cn1	> 11.4 µM	3.37%	12.6 µM (active)	-3.78%	-1.97%	> 46 µM	inactive	inactive	–	inactive	inactive	inactive	inactive	inactive	inactive	–	–
Cn1c(=O)c(-c2ccc(F)cc2)nc2cnc(N3CCOCC3)nc21	> 11.4 µM	14.8%	2.51 µM (active)	24.2%	–	> 46 µM	inactive	inactive	inactive	–	inactive	inactive	inactive	inactive	inactive	> 9.22 µM	2.51 µM (active)

— PubChem BioAssay (NCATS)
